The panel holds about 83,000 compounds, 20% with a hit somewhere; the sample as a whole holds those more often.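 48-hour exposure, single concentration, 96-well plates; percent growth endpoint where 0 means no net growth. Active: below 10.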 The source made the active and inactive calls.
What was measured:
Test in all cases: NCI-60 one-dose screen, 48 h (100 = growth as untreated, 0 = no growth, -100 = all killed)
Conditions in all cases: 10 µM unless noted
[1] = tested on: SR leukemia
[2] = tested on: RPMI-8226 leukemia
[3] = tested on: OVCAR-8 ovarian
[4] = tested on: OVCAR-5 ovarian
[5] = tested on: OVCAR-4 ovarian
[6] = tested on: SK-OV-3 ovarian
[7] = tested on: IGROV1 ovarian
[8] = tested on: OVCAR-3 ovarian
[9] = tested on: HS 578T breast
[10] = tested on: NCI/ADR-RES ovarian
[11] = tested on: T-47D breast
[12] = tested on: BT-549 breast
[13] = tested on: MDA-MB-435 melanoma
[14] = tested on: SW-620 colon
[15] = tested on: MCF7 breast
[16] = tested on: HCT-116 colon
[17] = tested on: HCC-2998 colon
[18] = tested on: KM12 colon

Measured: growth

CCCn1c(=O)[nH]c(N)c([C@H]2c3ccccc3Oc3[nH]c(=O)n(CCC)c(=O)c32)c1=O
inactive: [2] 81.7% | [3] 78.9% | [4] 99.4% | [5] 64.6% | [6] 104% | [7] 89% | [8] 13.8% | [9] 92.8% | [10] 94.8% | [11] 34.7% | [12] 42.8% | [13] 84.4% | [14] 61.2% | [15] 26.4% | [16] 32.5% | [17] 104% | [18] 99.8%
active: [1] 4.41%

O=C1/C(=C/c2ccccc2)SC(=S)N1CCc1ccc(O)cc1
inactive: [1] 93.7% | [2] 95.5% | [3] 96.3% | [4] 103% | [5] 76.4% | [6] 85% | [7] 82.3% | [8] 97.4% | [9] 76.9% | [10] 99.3% | [11] 54.3% | [12] 106% | [13] 96.2% | [14] 95.6% | [15] 112% | [16] 95.9% | [17] 107% | [18] 87.8%

O=C(N(c1ccccc1)c1ccccc1)n1ccc2nc(Cl)nc(Cl)c21
inactive: [1] 54.4% | [2] 16.1% | [3] 63.2% | [4] 64.2% | [5] 63.3% | [6] 49.7% | [7] 68.5% | [8] 30% | [9] 42.2% | [10] 35.8% | [11] 34.2% | [12] 47.2% | [13] 37.9% | [14] 51.1% | [15] 32.5% | [16] 49.6% | [17] 91.5% | [18] 55.7%

CCC([N+](=O)[O-])S(=O)(=O)c1ccc(C)cc1 (stereo unspecified)
inactive: [1] 113% | [2] 106% | [3] 95.3% | [4] 88.2% | [5] 93.6% | [6] 108% | [7] 103% | [8] 150% | [9] 129% | [10] 92.3% | [11] 92.6% | [12] 109% | [13] 113% | [14] 104% | [15] 101% | [16] 98.7% | [17] 64.5% | [18] 136%

Nc1n[nH]c2ccc([C@@H]3Nc4cc5c(cc4[C@H]4C6CCC(C6)[C@@H]34)C(=O)NC5)cc12 (stereo partly specified)
active: [1] 8.36% | [8] -3.29% | [12] -0.949% | [13] -21.5% | [16] 6.53% | [18] 8.14%
inactive: [2] 34.6% | [3] 21.5% | [4] 33.1% | [5] 30.7% | [6] 42.1% | [7] 12.6% | [9] 24.5% | [10] 69% | [11] 76.9% | [14] 18.5% | [15] 17.2% | [17] 17.1%

Cc1cc(N2CCOCC2)nc(NCc2cc(Nc3ccnc4cc(Cl)ccc34)ccc2F)n1
active: [1] -41.3% | [2] -40.4% | [3] -48.9% | [4] -17.2% | [5] 3.65% | [6] -40.8% | [7] -14.1% | [8] -94.2% | [9] -14.2% | [10] -56.9% | [11] -34.9% | [12] -37.7% | [13] -79.5% | [14] -69.9% | [15] -55.9% | [16] -78.4% | [17] -69% | [18] -61.9%

CC1C(/C=N/Nc2ccccc2)C(C#N)(C#N)C1(C#N)C#N (stereo unspecified)
inactive: [1] 46.6% | [2] 82% | [3] 85.6% | [4] 87.3% | [5] 76.1% | [6] 95.7% | [7] 56.3% | [8] 86.2% | [9] 87.2% | [10] 65.1% | [11] 79.3% | [12] 77.4% | [13] 62.5% | [14] 60.2% | [15] 82.4% | [16] 67.3% | [17] 86% | [18] 62.5%

COc1ccc2[nH]cc(-c3noc(C(=O)c4cn(C)c5ccc(F)cc45)n3)c2c1
inactive: [1] 89.7% | [2] 104% | [3] 93.6% | [4] 99.9% | [5] 95.2% | [6] 87.3% | [7] 60.1% | [8] 97.5% | [9] 90.9% | [10] 96% | [11] 83.8% | [12] 88.9% | [13] 102% | [14] 95.1% | [15] 58.8% | [16] 101% | [17] 101% | [18] 92.6%

O=C(Nc1ccc(Cl)cc1)c1cc2cc(F)ccc2cc1O
active: [1] 4.79% | [2] -8.91% | [3] 8.21% | [6] -18.7% | [10] 4.6% | [11] -7.01% | [12] 1.77% | [15] 7.1%
inactive: [4] 29.9% | [5] 26.4% | [7] 42.5% | [8] 23% | [9] 18.6% | [13] 10.5% | [14] 15.5% | [16] 12.3% | [17] 27.8% | [18] 12.3%

C#CCOc1ccc2ncnc(Nc3cccc(CNC(=O)C=C)c3)c2c1
inactive: [1] 103% [8.25 µM] | [2] 101% [8.25 µM] | [3] 95.8% [8.25 µM] | [4] 100% [8.25 µM] | [5] 92.5% [8.25 µM] | [6] 107% [8.25 µM] | [7] 88.8% [8.25 µM] | [8] 104% [8.25 µM] | [9] 91.9% [8.25 µM] | [10] 107% [8.25 µM] | [11] 87.9% [8.25 µM] | [12] 96.4% [8.25 µM] | [13] 97.1% [8.25 µM] | [14] 107% [8.25 µM] | [15] 87% [8.25 µM] | [16] 104% [8.25 µM] | [17] 106% [8.25 µM] | [18] 109% [8.25 µM]

CC(=O)NCC1c2c(n(C)c3c(Cl)c(Cl)ccc23)C(=O)NC1(C)C (stereo unspecified)
inactive: [1] 75.2% | [2] 100% | [3] 91.3% | [4] 88.7% | [5] 103% | [6] 116% | [7] 96.5% | [8] 107% | [9] 104% | [10] 88.1% | [11] 98.5% | [12] 102% | [13] 96.4% | [14] 113% | [15] 92.1% | [16] 94.8% | [17] 93% | [18] 118%

O=C1Nc2cc(-c3ccc(O)cc3)ccc2/C1=C/c1ccc[nH]1
active: [1] 5.01% | [2] 3.47% | [6] 8.32% | [8] 4.63% | [10] -1.85% | [11] 0.283% | [13] 7.05% | [15] 1.73% | [16] 4.68% | [17] -13.9% | [18] 2.31%
inactive: [3] 12.3% | [4] 19% | [5] 26.3% | [7] 13% | [9] 18.1% | [12] 16.9% | [14] 14.1%

CC[N+](CC)=c1sc2c(s1)C(c1ccc(Cl)cc1)Oc1ccc(Cl)cc1-2 (stereo unspecified)
active: [2] -31.4% | [5] 9.29% | [6] -6.15% | [7] 9.22% | [8] 1.97% | [11] -2.38% | [12] 4.07% | [13] 2.5% | [14] 2.29% | [15] 4.58% | [16] 6.48% | [17] -15.1% | [18] -28.8%
inactive: [1] 14.8% | [3] 10.7% | [4] 15.1% | [9] 18.3% | [10] 88.9%

NS(=O)(=O)c1ccc(CN=C2NC(=O)S/C2=C\c2ccc(Br)cc2)cc1
inactive: [1] 119% | [2] 99.8% | [3] 106% | [4] 94.1% | [5] 112% | [6] 94.3% | [7] 96.9% | [8] 106% | [9] 97.6% | [10] 105% | [11] 99.2% | [12] 103% | [13] 101% | [14] 97.9% | [15] 93.5% | [16] 94.7% | [17] 107% | [18] 109%

O=C(/C=C/c1ccc(C(F)(F)F)cc1)Nc1ccc(C=C2c3ccccc3C(=O)c3ccccc32)cc1
active: [13] 6.92%
inactive: [1] 18.6% | [2] 10.4% | [3] 55.7% | [4] 84.2% | [5] 47.5% | [6] 77.9% | [7] 111% | [8] 44.1% | [9] 78.5% | [10] 60% | [11] 50.3% | [12] 57.6% | [14] 65.3% | [15] 46.5% | [16] 38.3% | [17] 78.3% | [18] 25.9%

Cc1ccc2c(C(C[N+](=O)[O-])c3ccco3)c(-c3ccccc3)[nH]c2c1 (stereo unspecified)
active: [10] 7.41% | [13] -34%
inactive: [1] 24% | [2] 27.4% | [3] 48.1% | [4] 54.9% | [5] 64.2% | [6] 21.7% | [7] 29% | [8] 14.2% | [9] 16.2% | [11] 16.1% | [12] 53.3% | [14] 17.1% | [15] 16.5% | [16] 19.6% | [17] 70% | [18] 20.2%

CCCOc1cc2ccccc2cc1C(=O)Nc1nc(N)c2c(ccc3nccc32)[nH]1
active: [1] -16.2% | [2] -40.5% | [3] -49% | [4] -67.7% | [5] -50.9% | [6] -77.2% | [7] -47% | [8] -60.5% | [9] -56.1% | [10] -8.57% | [11] -51% | [12] -41% | [13] -94.5% | [14] -80.4% | [15] -52.3% | [16] -58.9% | [17] -68.3% | [18] -72.8%

From PubChem BioAssay (NCI)
